Source: PubChem (National Center for Advancing Translational Sciences (NCATS))
This is a sample that favours compounds with a hit; in the whole collection about 2.9% have one here.
ATXN2 expr inh – inhibitors of ATXN2 expression; HEK-293 ATXN2-luciferase reporter, luminescence, 24 h; Potency, µM (top dose mostly 57 µM), without a hit: at the top dose activity change, negative = inhibition, usual class: inhibitors; 360,000 tested, 0.72% active; also: % is scaled to controls: 0 for no effect and ±100 for the full control effect; nearly all actives have a fitted effect of over 55% in size
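qHTS (up to 57 uM final) was run with 24 h compound exposure of reporter cells at 37 °C. Each well was multiplexed: SteadyGlo luminescence measured ATXN2-luciferase expression after a fluorogenic Gly-Phe-AFC viability readout (25 uM final).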
S2 tox – viability counter-screen for ATXN expression inhibitors; S2 cells (HEK-293 line with an ATXN2-luciferase reporter) viability, CellTiter-Fluor protease fluorescence, 24 h; AID 651635; 400,000 tested, 0.49% active; Potency, µM (series often up to 56.7 µM), usual class: cytotoxic; also: nearly all actives have a fitted effect of over 40% in size
Nrf2 activator – activators of Nrf2 (ARE) signaling | AREc32 ARE-luciferase reporter (MCF7-derived line), luminescence, 24 h | Potency, µM (highest dose often 46.1 µM), inactives show top-dose activation, most hits filed as activators | 410,000 tested, 0.31% active; also: % of control where 0% means no effect; nearly all actives have a fitted effect of over 65% in size
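Reporter line AREc32 (ARE-Fluc), seeded overnight in OPTI-MEM with 5% FBS; compound pin-transferred, 24 hr at 37 deg C, 5% CO2; luminescent read-out.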
A549 viability – kills or reduces viability of A549 cells in Nrf2 counter-screen; A549 ARE-Fluc cells, CellTiter-Fluor viability, 18-24 h; Potency, µM (highest dose often 46 µM), inactives show at the highest dose activity change, negative = cytotoxicity, actives largely listed as inhibitors; 390,000 tested, 0.16% active; also: % is scaled to controls: 0 for no effect and ±100 for the full control effect
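A549 ARE_Fluc cells in 5% FBS OPTI-MEM were exposed to compounds in concentration-response for 18-24 h at 37 deg C. Viability was read by CellTiter-Fluor fluorescence (Ex 405/Em 525) after 30 min, before the luciferase read.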
Nrf2 block – Nrf2 pathway inhibition; 360,000 tested, 2.1% active; AID 504444; A549 ARE-Fluc reporter, luciferase luminescence, 18-24 h; Potency, µM (series often up to 46 µM), without a hit: at the top dose activity change, negative = inhibition, most hits filed as inhibitors; also: % is scaled to controls: 0 for no effect and ±100 for the full control effect; nearly all actives have a fitted effect of over 60% in size
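Nrf2 activity is the BugLite luminescence, read 15 min after reagent at room temperature, following CellTiter-Fluor cytotoxicity readout (30 min, 37C). Compound titrations were applied for 18-24 h to 5000 A549 ARE_Fluc cells/well in 5% FBS OPTI-MEM.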
* hit, by the source's call; i = inactive; ? = inconclusive; nt = not tested or not shown; [ ] = dose if it differs, or a comment. Calls follow the shape of the dose curve; as a rule, active = well fitted curve in the direction sought with a large enough effect; inconclusive = small, poorly fitted or top-dose-only effect, or another doubt; inactive = no such curve, though single readings can be large; an effect the other way counts as inactive or inconclusive. Potency is read from the fitted curve at half-maximal effect.

SMILES | ATXN2 expr inh | S2 tox | Nrf2 activator | A549 viability | Nrf2 block
COc1cc(NC(=O)CN2c3cccc4cccc(c34)S2(=O)=O)cc(OC)c1OC | -10.0% | i | 3.1% | -11.8% | 23.1µM*
CCOC(=O)c1c(NC(C)=O)c2c3c(sc2n1Cc1nc(-c2ccccc2Cl)oc1C)CCCC3 | nt | nt | 8.4% | 0.3% | -14.1%
CCSc1nnc(NC(=O)C2CCN(S(=O)(=O)c3ccccc3C(F)(F)F)CC2)s1 | -35.5% | i | -0.3% | -1.8% | 23.1µM*
O=C1CC(c2cccc([N+](=O)[O-])c2)c2cc3c(cc2N1)CCC3 (stereo unspecified) | ? | ? | 0.4% | ? | 14.6µM*
COc1ccccc1N1CCN(CCCNC(=O)c2cnn(-c3ccccc3)c2C2CCN(C(=O)OC(C)(C)C)CC2)CC1 | nt | nt | 10.1% | -12.7% | ?
CCCC(=O)NC(=S)Nc1ccc(S(=O)(=O)N2CCc3ccccc32)cc1 | ? | i | -0.8% | -14.5% | 20.6µM*
COC(=O)C1=C(C)NC(=O)/C1=C\c1cc(C)n(-c2cc(C)cc(C)c2)c1C | -4.8% | i | 2.2% | ? | 23.1µM*
CC(=O)Nc1ccc(NC(=S)NC(=O)c2ccc(-c3ccccc3)cc2)cc1 | -6.2% | ? | -0.6% | -2.6% | -22.9%
CC(C)NC(=O)c1cnc(N2CCN(c3ccccn3)CC2)c2ccccc12 | -15.1% | i | 0.1% | -8.0% | ?
CCCCn1c(NC(=O)c2ccccc2Cl)c(C#N)c2nc3ccccc3nc21 | ? | i | 3.1% | ? | 13µM*
Cc1ccc[n+](CC(=O)Nc2cc(C(F)(F)F)ccc2Cl)c1 | -7.1% | i | -0.6% | 1.1% | 10.6%
COc1ccc(NC(=O)c2cc(C)no2)cc1Cl | 7.1% | i | 4.3% | -0.6% | 0.0%
CCc1cccc(CC)c1NC(=O)C1SC(=Nc2ccccc2C)C(c2nc3ccccc3s2)=C1N (stereo unspecified) | 1.1% | i | 0.7% | -21.8% | 14.6µM*
COc1ccc(-c2cc(C)no2)cc1S(=O)(=O)N1CCN(c2ccccn2)CC1 | ? | i | -0.5% | -5.5% | 18.4µM*
CCCCC[C@@H](C)N1C[C@H](COCc2ccccc2)Oc2cc(N3CC[C@H](N(C)C)C3)ccc2S1(=O)=O | ? | 25.1µM* | -3.3% | nt | nt
Cc1cc(C(=O)CN2C(=O)c3ccccc3S2(=O)=O)c(C)n1-c1ccccc1 | 4.47µM* | i | -1.9% | -6.6% | ?
COc1ccc(-c2nn(-c3ccccc3)cc2/C=C2/SC(=S)N(CCC(=O)O)C2=O)cc1 | 16.5% | i | 2.3% | ? | 23.1µM*
COc1cc(/C=C/CN2CCOc3ccc(C(O)c4cccnc4)cc3C2)ccc1O (stereo unspecified) | nt | i | nt | nt | nt
COc1c(OC(C)=O)ccc(/C=C/c2ccc3cccc(OC)c3n2)c1[N+](=O)[O-] | 7.8% | i | 16.1% | ? | ?
CSc1nnc(NC(=O)c2cc(=O)c3cc(C)cc(C)c3o2)s1 | -10.7% | 25.1µM* | 0.0% | -0.7% | -11.1%
COc1ccc(CCN2C(=O)c3[nH]nc(-c4ccccc4O)c3C2c2ccccc2)cc1 (stereo unspecified) | nt | nt | -2.3% | -14.0% | -24.7%
O=C1c2ccccc2C(=O)c2cc(S(=O)(=O)Nc3cccc4cccnc34)ccc21 | nt | nt | nt | -18.5% | 5.17µM*
CCN(CC)C(=O)C1CCCN(c2ncnc3c2cnn3-c2ccc(Cl)cc2)C1 (stereo unspecified) | 12.6µM* | ? | -3.6% | -0.6% | 20.6µM*
CN1Cc2cc(C(=O)N3CCC(C4CCNCC4)CC3)ccc2N[C@@H](CC(=O)O)C1=O | 0.9% | i | nt | nt | nt
COc1ccccc1OCC(=O)OC/C(O)=C(\C#N)c1nc2ccccc2[nH]1 | nt | 3.16µM* | 5.6% | -3.2% | -2.2%
SMILES | ATXN2 expr inh | S2 tox | Nrf2 activator | A549 viability | Nrf2 block
O=C(NC(Cc1c[nH]c2ccccc12)C(=O)Nc1ccc(OC(F)(F)F)cc1)c1cccs1 (stereo unspecified) | 181.4%[11.3 µM] | i | -0.7% | 23.1µM* | ?
COC(=O)c1ccc(NC(=O)CN2C(=O)CC(c3ccccc3)Sc3ccccc32)cc1 (stereo unspecified) | 11.1% | i | -1.9% | -4.9% | 12.8%
CO[C@H]1C[C@@H]2CC[C@@H](C)[C@@](O)(O2)C(=O)C(=O)N2CCCC[C@@H]2C(=O)O[C@H]([C@H](C)C[C@@H]2CC[C@H](OP(C)(C)=O)[C@H](OC)C2)CC(=O)[C@H](C)C=C(C)[C@@H](O)[C@@H](OC)C(=O)[C@H](C)C[C@H](C)C=CC=CC=C1C | 4.1% | nt | nt | nt | nt
COc1ccc(CN2CCCC(n3cc(C(=O)NC4CCCC4)nn3)C2)c(O)c1 (stereo unspecified) | nt | i | nt | nt | nt
COc1cc(NC(=O)C(NC(=O)C2CCC(C)CC2)C(C)C)cc(OC)c1OC (stereo unspecified) | 10.2% | i | 0.1% | 7.6% | 4.5%[9.27 µM]
N/C(=N\OC(=O)c1ccc(Br)cc1)c1ccccc1 | 91.9% | i | 8.91µM* | 2.8% | nt
O=C(Nc1cccnc1)c1ccc(Cl)c(S(=O)(=O)N2CCCCCC2)c1 | 15.4% | i | 2.2% | -5.0%[1.84 µM] | 14.6µM*
O=C(CN1CCN(Cc2ccccc2Cl)CC1)N/N=C/C=C/c1ccco1 | -16.0% | i | ? | -0.9% | -13.3%
CS(=O)(=O)Nc1ccc(C2=NN(C(=O)c3cccc(F)c3)C(c3cccs3)C2)cc1 (stereo unspecified) | nt | ? | 3.0% | ? | 18.4µM*
CCCC(=O)c1cc(O)c(O)cc1O | 2.3%[116 µM] | ? | nt | nt | nt
CC(=O)O[C@H]1C[C@@H]2CC[C@H]3[C@H]4C[C@H]([N+]5(C)CCCCC5)[C@@H](OC(C)=O)[C@@]4(C)CC[C@@H]3[C@@]2(C)C[C@H]1N1CCCCC1 | 0.0% | nt | nt | nt | nt
CCC1CN(CCNC(=O)C2CCCCN2C)Cc2cc(OC)ccc2O1 (stereo unspecified) | nt | i | nt | nt | nt
COc1ccc(C(=O)N(Cc2cccs2)Cc2cccs2)c(O)c1 | nt | nt | nt | 2.1% | 24.2%
CC(=O)Nc1ccc(C(=O)N2CCCc3ccccc32)cc1 | 9.8% | ? | -0.7% | 2.0% | -8.4%
Cc1cc(C)nc(NS(=O)(=O)c2ccc(NC(=O)c3cccs3)cc2)n1 | -5.7% | i | 1.3% | -4.1% | nt
COc1ccc(CCN2C(=O)CSC2=S)cc1OC | ? | 22.4µM* | ? | -17.8% | 29.4%
Cc1cccc(NC(=O)CCc2c(C)nc3c(c(C)nn3C(C)(C)C)c2C)c1C | -9.2% | i | 0.4% | -9.0% | 18.4µM*
CN[C@@H]1[C@@H](O)[C@@H](O[C@@H]2[C@@H](O)[C@H](O[C@H]3O[C@H](CN)[C@@H](O)[C@H](O)[C@@H]3O)[C@@H](N)C[C@@H]2NC(=O)[C@@H](O)CN)OC[C@]1(C)O | 4.6% | nt | nt | nt | nt
Cc1ncsc1CCC(=O)N1CCCC(c2nc(-c3ccncc3)ncc2-c2ccccc2)C1 (stereo unspecified) | nt | i | nt | nt | nt
NS(=O)(=O)c1ccc(N=Nc2ccc(O)c3ncccc23)cc1 | nt | 10µM* | -1.0% | -26.4% | 2.4%
CC1(C)CC(=O)C=C(NC2=CC3OC(c4ccccc4)OCC3OC2=O)C1 (stereo unspecified) | -2.9% | ? | 8.5% | ? | 16.4µM*
Cc1cncc2cccc(S(=O)(=O)N3CCCN(C(=O)CN)C[C@@H]3C)c12 | 10.4% | nt | nt | nt | nt
C(=N\Nc1nncc2ccccc12)/c1ccccc1 | 33.2% | i | 11.2µM* | 3.7% | ?
NC(=S)n1[nH]c(-c2ccc([N+](=O)[O-])cc2)c(N=Nc2ccccc2[N+](=O)[O-])c1=O | ? | i | 10.5% | 5.6% | 12.9%
CC(C)n1nc(-c2cc3cc(O)ccc3[nH]2)c2c(N)ncnc21 | 5.01µM* | ? | nt | nt | nt
CC(=O)N1c2ccc(S(=O)(=O)N3CCCC(C(=O)Nc4ccc(F)cc4)C3)cc2CC1C (stereo unspecified) | -19.6% | ? | 2.0% | -10.2% | 18.4µM*
Cc1c(C(=O)NCc2ccco2)cnn1-c1ncc2c(n1)-c1ccccc1CC2 | nt | i | nt | nt | nt
